Screens deposited in PubChem BioAssay by National Center for Advancing Translational Sciences (NCATS).
Shown are actives, neighbours in structure and some others; about 12% of the full set was active somewhere.
G9a block – G9a (human) methyltransferase inhibition; Potency, µM (top dose mostly 102 µM), without a hit: top-dose activity, negative = inhibition, usual class: inhibitors; G9a H3K9 monomethylation, AlphaScreen, 2 h; hit rate 8.8% among 350,000; also: % is scaled to controls: 0 for no effect and ±100 for the full control effect; nearly all actives have a fitted effect of over 75% in size
Target sequence (Q96KQ7 913-1193 limits assumed): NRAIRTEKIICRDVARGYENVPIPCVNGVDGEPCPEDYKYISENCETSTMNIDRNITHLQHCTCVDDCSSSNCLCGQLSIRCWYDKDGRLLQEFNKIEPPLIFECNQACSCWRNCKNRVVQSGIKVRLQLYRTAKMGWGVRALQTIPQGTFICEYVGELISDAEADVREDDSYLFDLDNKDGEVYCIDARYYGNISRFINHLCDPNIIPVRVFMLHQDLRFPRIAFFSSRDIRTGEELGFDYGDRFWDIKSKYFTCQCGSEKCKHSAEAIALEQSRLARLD
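AlphaScreen read-out: biotin-H3K9 peptide (500 nM) methylation by 20 nM enzyme with 20 uM SAM, 2 h at room temperature after 15 min compound preincubation; anti-monomethyl H3K9 antibody plus donor/acceptor beads, 10 min dark.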
BAZ2B inh – inhibitors of human BAZ2B bromodomain; AID 504333; AlphaScreen BAZ2B-H3K14Ac peptide displacement; hit rate 4.4% among 360,000; Potency, µM (titrated, usually from 114 µM), for the others: at the highest dose activity change, negative = inhibition, most hits filed as inhibitors; also: % is scaled to controls: 0 for no effect and ±100 for the full control effect; nearly all actives have a fitted effect of over 60% in size
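AlphaScreen displacement: compounds (up to 110uM) incubated 30 min at room temperature with a preformed 50 nM BAZ2B/50 nM biotinylated H3K14Ac peptide complex in PBS pH 7.4 with Tween-20. Donor and acceptor beads at 10 ug/mL final added, 20 min light-protected before reading.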
HP1b chromo inh – blocks HP1-beta chromodomain binding to methylated histone tails; hit rate 0.56% among 390,000; P83916; AlphaScreen HP1-beta / biotin-H3K9me3 peptide binding; Potency, µM (titrated, usually from 114 µM), inactives show at the highest dose activity change, negative = inhibition, usual class: inhibitors; also: nearly all actives have a fitted effect of over 70% in size
Target sequence (P83916 whole entry, looked up): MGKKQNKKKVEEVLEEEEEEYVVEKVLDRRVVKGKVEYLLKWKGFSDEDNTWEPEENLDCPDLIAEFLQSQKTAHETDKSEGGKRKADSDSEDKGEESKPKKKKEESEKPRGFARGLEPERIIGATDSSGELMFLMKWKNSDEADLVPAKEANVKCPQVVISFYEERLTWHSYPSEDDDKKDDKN
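AlphaScreen: HP1-beta (50 nM) preformed 30 min with biotin-H3(1-18)K9me3 peptide (50 nM) in PBS pH 7.4, 0.01% Tween-20. Compound added for 30 min at RT, then streptavidin donor/nickel chelate acceptor beads (10 ug/mL) for 30 min.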
Sfp inh – Sfp phosphopantetheinyl transferase inhibition; Q9F4F7; Biochemical Sfp PPTase activity, qHTS; Potency, µM, inactives show largest response in the series, negative = inhibition, hits mostly inhibitors; hit rate 3.5% among 310,000;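 also: the enzyme is Sfp with the accession as filed and its product quenches rhodamine fluorescence; 0% = enzyme reaction without inhibitor and -100% = no enzyme wells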
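Sfp 15 nM + cpd, 15 min RT; start w/ rhodamine-CoA 5 uM, BHQ-2-YbbR 12.5 uM (final); 50 mM Hepes pH 7.6, 10 mM MgCl2, 0.01% NP-40, 0.01% BSA; read 525/598 nm at 0 and 30 min.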
JMJD2A Tudor – blocks the human JMJD2A Tudor domain. hit rate 4.4% among 390,000. O75164. Potency, µM (titrated, usually from 114 µM), inactives show top-dose activity change, negative = inhibition, hits mostly inhibitors. AlphaScreen JMJD2A-Tudor / H3K4me3 peptide binding; also: % is scaled to controls: 0 for no effect and ±100 for the full control effect; nearly all actives have a fitted effect of over 50% in size
L3MBTL1 block – L3MBTL1 (human) inhibition. hit rate 0.66% among 230,000. AID 485360. AlphaScreen L3MBTL1–H3K9me1 peptide binding. Potency, µM (highest dose often 57.1 µM), inactives show at the highest dose activity, negative = inhibition, most hits filed as inhibitors; also: % is scaled to controls: 0 for no effect and ±100 for the full control effect; nearly all actives have a fitted effect of over 60% in size
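Displacement of a biotinylated histone H3(1-15) peptide monomethylated at Lys9 (75 nM) from L3MBTL1 (50 nM) was measured by AlphaScreen after a 30 min room-temperature compound incubation; cefsulodin titration served as intraplate control.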
Active calls of the source: *; ? = inconclusive; · = no result given; [ ] = dose if it differs, or a comment. Calls follow the shape of the dose curve; as a rule, active = well fitted curve in the direction sought with a large enough effect; inconclusive = small, poorly fitted or top-dose-only effect, or another doubt; inactive = no such curve, though single readings can be large; an effect the other way counts as inactive or inconclusive. Potency is read from the fitted curve at half-maximal effect.

SMILES	G9a block	BAZ2B inh	HP1b chromo inh	Sfp inh	JMJD2A Tudor	L3MBTL1 block
CCOC(=O)c1cnc2cc(C(F)(F)F)ccc2c1Nc1cc(C)ccc1OC	-14%[59 µM]	-33%	-2%	·	-8%	·
COc1ccc(CC2(C)OC(c3ccc([N+](=O)[O-])cc3)=NN2C(C)=O)cc1 (centres undefined)	11µM*	?	?	-8%	?	-29%
CSc1nc(-c2ccco2)nn1S(=O)(=O)c1ccc(C)cc1	40µM*	-7%	3%	45µM*	-12%	2%
Cc1cc(C(=O)C(C)OC(=O)c2cnccn2)c(C)n1-c1ccccc1 (centres undefined)	56µM*	25µM*	-12%	·	?	-22%
COc1ccc(C(CC(=O)N2CCCC(C)C2)c2c(OC)cc(OC)c3c(-c4ccccc4)cc(=O)oc23)cc1 (centres undefined)	17%[12.7 µM]	45µM*	-10%	-14%	45µM*	·
CCNc1nnc(SCC(=O)c2c(N)n(C3CC3)c(=O)[nH]c2=O)s1	-14%[12.7 µM]	11%	33%	·	-11%	7%
CCOc1ccccc1N1CCN(Cc2ccc(Br)s2)CC1	?	?	?	?	3.2µM*	-4%
CC1(C)Cc2c(sc3ncnc(NN)c23)CO1	19%	79µM*	20%	40µM*	50µM*	-12%
CSc1cccc(N2CC(C(=O)N(CC(C)C)c3c(N)n(Cc4ccccc4)c(=O)[nH]c3=O)CC2=O)c1 (centres undefined)	40µM*	?	26%	·	-29%	?
COc1ccc(C(=S)N2CCCCC2)cc1Br	-33%	-25%	-17%	20%	?	-8%
Cc1ccc(C(C[N+](=O)[O-])c2c(N)n(C)c(=O)n(C)c2=O)cc1 (centres undefined)	?	-27%	72%	4%	-9%	·
C#CCOCCOCCOCCNc1nc(N2CCN(C(=O)Cn3cc(CCCN=C(N)N)nn3)CC2)nc(N2CCN(C(=O)[C@H](C)n3cc(CCCN=C(N)N)nn3)CC2)n1	56µM*	?	27%	-5%	-23%	6%
CNC(=S)NNc1nc(C)cc(C)n1	1.3µM*	-17%	79µM*	2.5µM*	?	3%
COc1ccc(NC(=O)c2c(NC(=O)CNCC(C)C)sc3c2CCC3)c(OC)c1	·	1%	20%	?	-14%	3%
O=C(N1CCOCC1)N1CCN(c2nc(-c3ccccc3)cs2)CC1	45µM*	?	7%	?	-26%	-4%
O=C(O)CNS(=O)(=O)c1ccc2c(c1)CCCC2	-32%	-18%	22%	14%	-15%	-1%
Cc1cc(C)cc(OCCSc2nc3ccc(NC(=O)COc4ccccc4)cc3s2)c1	8%[59 µM]	-8%	44%	·	-11%	·
COCCNC(=O)Cn1cc(C(=S)N2CCCCC2)c2ccccc21	·	?	28%	-25%	-18%	-1%
C/C(O)=c1/ccc2cccc3nc(C)nc1c23	·	10%	58%	-6%	5%	9%
COc1ccccc1N1CCN(C(c2ccc(N(C)C)cc2)c2nnnn2CCc2ccccc2)CC1 (centres undefined)	2µM*	25µM*	-49%	-11%	?	-17%
CCC(C)NC(=S)N1CCN(C)CC1 (centres undefined)	40µM*	-25%	?	-18%	?	·
CC(C)c1ccc(S(=O)(=O)N2CCN(CC(=O)c3ccc(O)c(O)c3)CC2)cc1	8.9µM*	40µM*	·	22µM*	·	·
O=C(Nc1c2ccccc2nc2ccccc12)C(Cl)(Cl)Cl	45µM*	11%	47%	-12%	13%	11%
CCOC(=O)C1CCN(Cc2nc(-c3ccc(OC)c(OC)c3)no2)CC1	-7%[59 µM]	1%	20%	2%	-11%	-4%
COc1ccc(CCN(C)C(=O)Cc2ccc(-c3ccccc3)cc2)cc1OC	-2%[59 µM]	-17%	-9%	?	-24%	·
SMILES	G9a block	BAZ2B inh	HP1b chromo inh	Sfp inh	JMJD2A Tudor	L3MBTL1 block
CCOc1ccccc1-c1nnc2n1N=C(c1c(OC)cccc1OC)CS2	·	·	·	-19%	-9%	·
CCCCC[C@]12Cc3cc(OC)c(OC)cc3C(O1)c1c(cc(C)n(-c3ccccc3)c1=O)O2	8%[2.33 µM]	11µM*	·	-11%	·	·
Cc1ccc(-n2nc(CO)c(C(=O)NCCCCc3ccccc3)n2)cc1	5%[59 µM]	-1%	50%	·	-14%	·
CCCOc1ccc(Cl)cc1/C=C1/C(=O)ON=C1C	32µM*	-24%	9%	?	7.9µM*	·
CC(C)c1ccc(O)c(NC(=O)c2ncn[nH]2)c1	·	?	32%	23%	-17%	-2%
COc1ccc(Nc2nnc(SCc3cn4c(C)cccc4n3)s2)cc1	?	?	4%	4%	-32%	-6%
O=C1/C(=C/c2ccccn2)SC(=S)N1Nc1ncc(C(F)(F)F)cc1Cl	·	·	?	·	50µM*	·
Clc1ccc(OCCCNCc2ccccc2)c(Br)c1	13µM*	?	-22%	?	10µM*	6%
c1ccc(-c2cn(C[C@H]3CC[C@H](Cn4cc(-c5ccccn5)nn4)O3)nn2)nc1	·	0.79µM*	-2%	-14%	0.89µM*	0.28µM*
Cc1c(C(=O)OC2CCCC2)[nH]c2c1C(=O)CC(c1ccc(Cl)cc1)C2 (centres undefined)	4%[59 µM]	2%	3%	·	-10%	·
CSCc1nnc(NC(=O)c2ccc(S(=O)(=O)N(C)C)cc2)o1	1%	-2%	14%	?	20µM*	?
COc1ccc(C2Nc3ccccc3C(=O)N2O)cc1OC (centres undefined)	10µM*	-23%	47%	-5%	?	1%
COC(=O)/C=C1/N/C(=N\c2nc(C)cc(C)n2)N(c2cccc(C)c2)C1=O	-28%	-21%	24%	?	22µM*	-4%
O=C1/C(=C/c2ccccc2O)SC(=S)N1Cc1cccnc1	?	6%	2%	50µM*	-23%	7%
COc1ccc(N2CCN(c3c(S(=O)(=O)c4ccccc4)cnc4ccc(OC)cc34)CC2)cc1	8.9µM*	?	?	12%	?	?
Cc1cc2oc(=O)sc2cc1NS(=O)(=O)c1cccc2cccnc12	-11%	-13%	20%	9%	-36%	·
O=C1NCCCC1C(=O)N/N=C/c1ccc([N+](=O)[O-])cc1 (centres undefined)	-4%	1%	53%	10%	-3%	·
O=[N+]([O-])c1ccc(NC2CCN(Cc3ccccc3)CC2)c([N+](=O)[O-])c1	?	?	?	13%	-72%	-3%
Cc1ccc(C(C)C)c(OCC(=O)N/N=C/c2cccn2C)c1	·	25µM*	?	0%	?	·
